Results published in the supplement of paper PMC4840960.
± gives the standard deviation of the averaged measurements.

system: E18 rat cortical neuron-glia co-culture; test: fiber score / MBP score (myelination specific beyond OL differentiation) (ratio); higher = more myelination-specific MBP alignment; details: 1 µM; treatment time: 8 days (DIV5-DIV13)
Procedure, shortened: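 The measure is the ratio of fiber score to MBP score, where fiber score is continuous MBP fiber length per Olig2+ nucleus and MBP score is thresholded MBP area × intensity per Olig2+ nucleus. Primary E18 rat cortical co-cultures received library compounds at 1 or 5 µM in myelination medium from DIV5 to DIV13, then were fixed in 4 % paraformaldehyde and stained for MBP, Olig2 and DAPI before analysis of four 10X fields per well in duplicate wells.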

SMILES	fiber score / MBP score
CO[C@H]1/C=C/O[C@@]2(C)Oc3c(C)c(O)c4c(O)c(c(/C=N/N5CCN(C)CC5)c(O)c4c3C2=O)NC(=O)/C(C)=C\C=C\[C@H](C)[C@H](O)[C@@H](C)[C@@H](O)[C@@H](C)[C@H](OC(C)=O)[C@@H]1C [Rifampicin]	0.964
COc1ccc2cc(CCC(C)=O)ccc2c1 [Nabumetone]	0.801
Nc1ncnc2c1ncn2[C@@H]1O[C@H](CO)[C@@H](O)[C@H]1O [Adenosine]	1.08
Cc1noc(NS(=O)(=O)c2ccc(N)cc2)c1C [Sulfisoxazole]	0.958
CC(=O)OCC(=O)[C@@]1(O)CC[C@H]2[C@@H]3CCC4=CC(=O)CC[C@]4(C)[C@H]3C(=O)C[C@@]21C [Cortisone acetate]	0.82
COc1cc(CNC(=O)CCCC/C=C\C(C)C)ccc1O [Zucapsaicin]	0.875
CN1CCN2c3ncccc3Cc3ccccc3C2C1 (centres undefined) [Mirtazapine]	0.861
COCCOC(=O)C1=C(C)NC(C)=C(C(=O)OC(C)C)C1c1cccc([N+](=O)[O-])c1 (centres undefined) [Nimodipine]	0.486
CN1CCN(c2c(F)cc3c(=O)c(C(=O)O)cn4c3c2SCC4)CC1 [Rufloxacin]	1.05
CC1(C)S[C@@H]2[C@H](NC(=O)[C@H](N)c3ccccc3)C(=O)N2[C@H]1C(=O)O [Ampicillin]	0.301
C=C1/C(=C\C=C2/CCC[C@]3(C)[C@@H]([C@H](C)CCCC(C)(C)O)CC[C@@H]23)C[C@@H](O)C[C@@H]1O [Calcitriol]	0.737
CN(C)CCOC(C)(c1ccccc1)c1ccccn1 (centres undefined) [Doxylamine]	0.674
CNCC[C@H](Oc1cccc2ccccc12)c1cccs1 [Duloxetine]	0.73 ± 0.064
COc1cc(N)c(Cl)cc1C(=O)NC1CCN(CCCOc2ccc(F)cc2)CC1OC (centres undefined) [Cisapride]	0.935
CCN(CC)CCNC(=O)c1cc(Cl)c(N)cc1OC [Metoclopramide]	0.848
CCC(C)(C)C(=O)O[C@H]1C[C@@H](C)C=C2C=C[C@H](C)[C@H](CC[C@@H]3C[C@@H](O)CC(=O)O3)[C@H]21 [Simvastatin]	1.17
C[C@]12CCC(=O)C=C1CC[C@@H]1[C@@H]2[C@@H](O)C[C@@]2(C)[C@H]1CC[C@]2(O)C(=O)CO [Hydrocortisone]	0.712 ± 0.026
CCN(CC)CCNC(=O)c1ccc(N)cc1 [Procainamide]	0.82
Nc1ccn([C@H]2CC[C@@H](CO)O2)c(=O)n1 [Zalcitabine]	0.888
CC(=O)OCC(=O)NCCCOc1cccc(CN2CCCCC2)c1 [Roxatidine acetate]	0.727

SMILES	fiber score / MBP score
C[C@H]1C[C@H]2[C@@H]3CCC4=CC(=O)C=C[C@]4(C)[C@@]3(F)[C@@H](O)C[C@]2(C)[C@@]1(O)C(=O)CCl [Clobetasol]	0.961
CN(C)CCCN1c2ccccc2CCc2ccccc21 [Imipramine]	0.817
CCOC(=O)[C@H](CCc1ccccc1)N[C@@H](C)C(=O)N1Cc2ccccc2C[C@H]1C(=O)O [Quinapril]	0.878
O=C(CCCN1CC=C(n2c(=O)[nH]c3ccccc32)CC1)c1ccc(F)cc1 [Droperidol]	0.863
CCOC(=O)c1ccc(OC(=O)CCCCCNC(=N)N)cc1 [Gabexate]	0.709
CN(C)CCc1c[nH]c2ccc(Cn3cncn3)cc12 [Rizatriptan]	0.516
CCC1=C[C@@H]2CN(C1)Cc1c([nH]c3ccccc13)[C@@](C(=O)OC)(c1cc3c(cc1OC)N(C)[C@H]1[C@@](O)(C(=O)OC)[C@H](OC(C)=O)[C@]4(CC)C=CCN5CC[C@]31[C@@H]54)C2 [Vinorelbine]	0.944
CN(C)CCN(Cc1ccccc1)c1ccccn1 [Tripelennamine]	0.67
O=C(c1ccc(OCCN2CCCCC2)cc1)c1c(-c2ccc(O)cc2)sc2cc(O)ccc12 [Raloxifene]	0.211
Nc1nc2c(ncn2COCCO)c(=O)[nH]1 [Acyclovir]	0.568
COc1cc(C)c(Cc2cnc(N)nc2N)cc1OC [Ormetoprim]	0.746
Nc1nc(=O)[nH]cc1F [Flucytosine]	0.88
COc1ccc(CCN(C)CCCC(C#N)(c2ccc(OC)c(OC)c2)C(C)C)cc1OC (centres undefined) [Verapamil]	0.856
CC(C)n1c(/C=C/C(O)CC(O)CC(=O)O)c(-c2ccc(F)cc2)c2ccccc21 (centres undefined) [Fluvastatin]	0.312
Cc1cnc(C(=O)NCCc2ccc(S(=O)(=O)NC(=O)NC3CCCCC3)cc2)cn1 [Glipizide]	1.13
CC(C)OC(=O)C(C)(C)Oc1ccc(C(=O)c2ccc(Cl)cc2)cc1 [Fenofibrate]	0.901
CCn1cc(C(=O)O)c(=O)c2ccc(C)nc21 [Nalidixic Acid]	0.966
CCN(CC)CC(=O)Nc1c(C)cccc1C [Lidocaine]	0.745
CC(C)C(=O)Nc1ccc([N+](=O)[O-])c(C(F)(F)F)c1 [Flutamide]	0.826
